PubChem BioAssay AID743291 (Broad Institute, 2014)
Measured potencies and affinities stand elsewhere. A number with no mark means an inactive call.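 The calls were made as follows: active = signal drop with fitted half-maximal dose at most twice the top valid dose, active in every repeat; inconclusive = repeats disagree, or flat partial inhibition, or poor fit; inactive = inactive in every repeat, including opposite effects.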

Molecular target: Caspase-3 (Homo sapiens) (UniProt P42574)
Assay: caspase-3 enzyme inhibitors, selectivity check, dose response, selectivity assay for caspase-6 allosteric inhibitor project, biochemical, fluorescence, cherry-picked samples (AID 743291)
Details: Recombinant caspase-3, Z-DEVD-R110 cleavage fluorescence; series mostly up to 35 µM; activity change, negative = inhibition: at the top concentration

Sequence of Caspase-3 (Homo sapiens) (P42574 whole entry, looked up): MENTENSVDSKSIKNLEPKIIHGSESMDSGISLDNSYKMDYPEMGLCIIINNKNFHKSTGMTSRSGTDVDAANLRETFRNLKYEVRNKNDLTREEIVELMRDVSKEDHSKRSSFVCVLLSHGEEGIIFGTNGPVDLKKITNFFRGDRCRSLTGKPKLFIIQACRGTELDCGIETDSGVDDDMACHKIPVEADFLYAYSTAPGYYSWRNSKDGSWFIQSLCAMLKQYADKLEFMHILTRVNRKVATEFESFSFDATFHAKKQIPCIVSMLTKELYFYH

SMILES	activity change, negative = inhibition [%]
O=C(COC(=O)c1ccccc1)Nc1ncc([N+](=O)[O-])s1	2.71
Nc1cc2nn(-c3ccccc3)nc2cc1Cl	-1.99
Oc1cc(NCCN2CCOCC2)cc2cccnc12	7
O=C(O)Cc1ccc(-n2cccc2)cc1	2.88
Cc1ccc(S(=O)c2ccc([N+](=O)[O-])c3nonc23)cc1 (stereo not drawn)	-3.48
O=c1cc2c(=O)oc3cc(O)c(O)oc3c2c(O)c1O	1.36
O=C(O)/C(=C\c1ccc(Cl)c([N+](=O)[O-])c1)c1ccc(S(=O)(=O)N2CCCC2)s1	2.29
COc1cc(NC(C)CCCN)c2ncccc2c1 (stereo not drawn)	8.81
COCCn1c2nc(=O)n(-c3ccccc3)c(=O)c-2nc2ccccc21	0.556
Cc1ccc(S(=O)(=O)Nc2csc(C)c2C(=O)O)cc1	-1.28
O=c1c(O)cccc2cc(O)c(O)c(O)c12	-2.98
CCOc1c(O)ccc(/C=C2\SC(=S)NC2=O)c1[N+](=O)[O-]	-3.04
Oc1cc(NCCc2cccnc2)cc2cccnc12	-1.7
CN(CC(=O)Nc1ccccc1Cl)C(=O)COC(=O)c1ccc([N+](=O)[O-])s1	2.73
O=S(=O)(O)c1cc(O)c2cc(Nc3ccccc3)ccc2c1	1.26
CCOC(=O)c1sc2nc(OCCN3CCOCC3)cc(C)c2c1N	-0.914
CCCN(C(=O)c1cccc(-n2cccc2)c1)c1c(N)n(Cc2ccccc2)c(=O)[nH]c1=O	-0.571
NS(=O)(=O)c1ccc(NC(=O)COC(=O)c2ccc([N+](=O)[O-])s2)cc1	-0.1
CN(CC(=O)Nc1c(Cl)cccc1Cl)C(=O)c1cccc(-n2cccc2)c1	4.11

SMILES	activity change, negative = inhibition [%]
CN(C)CCCNc1cc(O)c2ncccc2c1	4.7
O=c1[nH]c(Nc2ccccc2Cl)cc2ccccc12	-3.15
O=C1NC(=O)C(=Cc2ccccc2[N+](=O)[O-])S1	1.62
CO[C@H]1CN(C)C(=O)c2cc(NC(C)=O)ccc2OC[C@@H](C)N(C(=O)CC2CC2)C[C@H]1C	5.39
Nc1cc(S(=O)(=O)O)cc([N+](=O)[O-])c1O	8.37
CCCc1nc2c(=O)n(C)c(=O)nc-2n(C)n1	0.922
Oc1cc(O)cc(C=Cc2ccc(O)c(O)c2)c1	0.444
CCOC(=O)[C@H](Cc1c[nH]c2ccccc12)NC(=O)CN=[N+]=[N-]	1.19
COc1ccc(NC(=O)CN(C)C(=O)c2cccc(-n3cccc3)c2)cc1	0.781
O=C(O)C1CCCCC1C(=O)Nc1cccc(Br)c1 (stereo not drawn)	9.34
C/C(CC(=O)N1CCCC1)=N\NC(=O)c1cc2ccccc2cc1O	0.574
[O-][n+]1onc2c1CCc1c-2nn(-c2ccccc2Cl)[n+]1[O-]	-3.66
COc1ccc(OC)c(Nc2cc3ccccc3c(=O)[nH]2)c1	-0.092
O=c1[nH]c(Nc2ccc(F)cc2)cc2ccccc12	-1.07
Cc1c(CCC(=O)O)c(=O)oc2c(C)c(OCc3ccccc3Cl)ccc12	0.576
CC(CNc1ccccc1O)C(=O)O (stereo not drawn)	-2.67
O=C(Nc1ccc2nc3n(c(=O)c2c1)CCCCC3)c1c(F)ccc([N+](=O)[O-])c1F	3.48
Cn1cnnc1SCC(=O)Nc1ncc([N+](=O)[O-])s1	-0.172
COc1cc(NC(=O)COC(=O)c2ccc([N+](=O)[O-])s2)cc(OC)c1OC	4.09
